# Hits are enriched below; roughly 5.4% of the tested compounds scored in any of these assays.
# p53 reactivation: re-activators of mutant p53 | H1299 p53-A138V BP100-luciferase reporter, luminescence, 24 h | Potency, µM (doses to about 92.2 µM), hits mostly activators | 320,000 tested, 0.063% active | AID 504706; also: nearly all actives have a fitted effect of over 45% in size
#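 p53-null H1299 cells stably carrying temperature-sensitive p53-A138V and a BP100-luciferase reporter were pinned with compounds (4-point, 1:5 series) and held 24 hrs at 37 deg C. Luminescence was read 10 min after detection reagent.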
# CtBP-E1A blk: CtBP/E1A binding inhibition. 340,000 tested, 0.49% active. activity change, % (concentration not given with the values). AlphaScreen GST-E1A/His-CtBP binding, 1536-well; stronger effect = lower value. AID 651724; in the data active = activity change below about -65%; inconclusive = mostly about -30% to -63%
#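 In 5 uL wells, 23 nL compound meets equimolar GST-E1A and His-CtBP (5X stock 125 nM each) for 2 h, 37 °C. Beads (5X, 50 ug/mL) then 1 h, 37 °C, dark.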
# RORgamma inh: ROR gamma (mouse) transcription inhibition; AID 2551; Drosophila S2 Gal4-RORgamma UAS-luciferase reporter, 20 h; P51450; Potency, µM (highest dose often 53.6 µM), usual class: inhibitors; 310,000 tested, 5.4% active; also: nearly all actives have a fitted effect of over 60% in size
#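 Drosophila Schneider cells stably carrying a metallothionein-driven Gal4 DBD–ROR gamma fusion and a UAS-Photinus luciferase reporter were exposed to compound for 1 hr, then induced with copper sulfate (700 uM final) for 20 hr at ambient temperature before luminescence reading.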
# Six1-Eya2 inh: inhibitors of human Six1/Eya2 interaction. activity change, % (test concentration not listed). AlphaScreen GST-Six1/His-Eya2 binding, biochemical; stronger effect = lower value. 360,000 tested, 0.56% active; in the data active = activity change below about -65%; inconclusive = mostly about -30% to -63%
# Target sequence (O00167 whole entry, looked up): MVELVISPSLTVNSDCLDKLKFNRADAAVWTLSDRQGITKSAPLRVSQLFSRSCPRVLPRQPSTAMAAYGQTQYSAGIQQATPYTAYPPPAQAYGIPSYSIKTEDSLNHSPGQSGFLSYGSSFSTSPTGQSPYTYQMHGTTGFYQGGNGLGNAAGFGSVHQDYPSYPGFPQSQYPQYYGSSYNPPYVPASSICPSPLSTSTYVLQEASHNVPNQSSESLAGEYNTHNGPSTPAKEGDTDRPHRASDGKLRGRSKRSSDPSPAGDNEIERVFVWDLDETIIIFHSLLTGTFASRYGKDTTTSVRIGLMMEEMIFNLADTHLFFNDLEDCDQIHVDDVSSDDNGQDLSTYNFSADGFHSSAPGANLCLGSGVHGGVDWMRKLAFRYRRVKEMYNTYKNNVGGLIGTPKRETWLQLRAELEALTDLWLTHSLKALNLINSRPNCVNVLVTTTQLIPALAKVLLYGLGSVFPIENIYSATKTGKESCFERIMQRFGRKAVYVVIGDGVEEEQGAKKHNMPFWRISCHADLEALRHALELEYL
# Target sequence (Q15475 whole entry, looked up): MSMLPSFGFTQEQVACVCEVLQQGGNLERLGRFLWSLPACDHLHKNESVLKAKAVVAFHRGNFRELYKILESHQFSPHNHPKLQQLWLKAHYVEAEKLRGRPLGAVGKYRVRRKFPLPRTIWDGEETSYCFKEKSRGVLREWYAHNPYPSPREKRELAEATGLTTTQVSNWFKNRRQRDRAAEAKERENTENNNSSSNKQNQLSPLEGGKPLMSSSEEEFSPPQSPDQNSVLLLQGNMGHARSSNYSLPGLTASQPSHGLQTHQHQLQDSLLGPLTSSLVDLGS
#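 Homogeneous AlphaScreen proximity assay pairing GST-Six1 with His-tagged Eya2 (added as 5X mix: 250 nM and 500 nM) in 50 mM Tris pH 8.0, 300 mM NaCl, 1 mM TCEP. Glutathione donor and nickel acceptor beads; 1 h, 37 °C, dark.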
# VP16 counter: inhibits Gal4-VP16 luciferase reporter, ROR gamma counter-screen. Drosophila S2 Gal4-VP16 UAS-luciferase, luminescence, 20 h. Potency, µM (top dose mostly 53.6 µM), usual class: inhibitors. 310,000 tested, 3.5% active;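 also: Gal4-VP16 expression switched on by copper sulfate through the metallothionein promoter; nearly all actives have a fitted effect of over 50% in size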
# A number is an active result; 0 = inactive; ? = inconclusive; - = not tested or not shown; [ ] = another dose, or the depositor's remark. Unless noted, calls follow the shape of the dose curve; as a rule, active = well fitted curve in the direction sought with a large enough effect; inconclusive = small, poorly fitted or top-dose-only effect, or another doubt; inactive = no such curve, though single readings can be large; an effect the other way counts as inactive or inconclusive.
SMILES,p53 reactivation,CtBP-E1A blk,RORgamma inh,Six1-Eya2 inh,VP16 counter
S=C(NCCc1ccccn1)Nc1cccc(Cl)c1,0,0,5µM,0,7.9µM
COc1cccc2cc(/C(C)=N/Nc3nc(-c4cc(C)ccc4C)cs3)c(=O)oc12,0,0,0.794µM,0,0
O=C(Nc1nnc(-c2ccco2)o1)c1ccc(S(=O)(=O)N2CCCCC2)cc1,-,0,-,0,-
Cn1c(-c2ccccc2)c(C(=O)CCl)c2ccccc21,0,0,7.08µM,0,?
O=C(NN1CCCCC1)c1ccc(COc2ccc(Cl)cc2)cc1,0,0,0,0,0
Cc1cccc(NC(=O)c2ccc(S(=O)(=O)N3CCCCC3C)cc2)n1 (stereo unspecified),-,0,-,0,-
O=C(O)c1c2c(nc3ccccc13)/C(=C/c1ccc(OC(F)F)cc1)CCC2,?,0,0,0,0
O=C1CCC=C1[C@@H](O)CCc1ccccc1,-,-,0[10 µM],-,0[10 µM]
CCC(Cc1c(I)cc(I)c(O)c1I)C(=O)O (stereo unspecified),-,-,0,-,0
CCN(CC)CCn1c(=S)[nH]c2cc3c(cc2c1=O)OCO3,0,0,0,0,0
C=CCN(CC=C)C(=S)NC(=O)c1ccc([N+](=O)[O-])cc1,0,0,0.13µM,0,0.13µM
Cn1cccc1-c1cc(C(=O)N/N=C/c2ccc(Cl)cc2)[nH]n1,0,?,0,0,0
O=C(CSc1nnc(-c2ccc3c(c2)OCO3)o1)Nc1ncc(Cl)cc1Cl,0,-,0.79µM,0,0.56µM
C=CCNC(=S)N/N=C/c1ccc(-c2cccc([N+](=O)[O-])c2)o1,0,0,0.5µM,0,2.5µM
CCOC(=O)[C@@H]1[C@H]2COc3cc(OC)ccc3[C@@H]2N2C(=O)N(c3ccc(C)cc3)C(=O)[C@@]12C,-,0,5.01µM,0,0
COc1ccc(NC(=O)C2CC2(Cl)Cl)cc1S(=O)(=O)N1CCCCC1 (stereo unspecified),-,0,-,0,-
Cc1ccc(S(=O)(=O)NCCc2nnc(SCc3cccnc3)n2C)cc1,0,0,0,0,0
NC(=O)[C@@H]1CCCN1,-,-,0,-,0
CC(=C/C=C/C(C)=C/C=C/C=C(C)/C=C/C=C(C)/C=C/C(=O)O)/C=C/C(=O)O,-,-,0,-,0
O=C(CC1OC(=O)c2ccccc21)Nc1ccc(Cl)c(S(=O)(=O)N2CCCCC2)c1 (stereo unspecified),0,0,-,0,-
CC(Sc1nnc(Nc2ccccc2)s1)C(=O)Nc1nc(-c2ccccc2)cs1 (stereo unspecified),?,0,0,0,0
O=c1c(Cl)c(NCCCO)cnn1-c1nc2ccccc2[nH]1,0,0,5µM,0,3.5µM
Fc1ccc(-c2cn3ccccc3n2)cc1,0,-,?,0,?
CC1=C(C(=O)N(C)C)C(c2cccc(Cl)c2)NC(=O)N1 (stereo unspecified),0,0,11.2µM,0,0
CC(=O)N(C)c1cccc(-c2ccc3nnc(C)n3n2)c1,0,0,0,0,0
SMILES,p53 reactivation,CtBP-E1A blk,RORgamma inh,Six1-Eya2 inh,VP16 counter
Cc1onc(-c2ccccc2)c1-c1n[nH]c(=S)n1-c1ccccc1Cl,0,0,4.5µM,0,16µM
COc1ccc(C(=O)NC(=S)N2CC(C)OC(C)C2)cc1OC (stereo unspecified),0,0,7.9µM,0,?
O=C(Nc1nc2cc3c(cc2s1)OCO3)C1=COCCO1,0,0,4.47µM,0,3.98µM
O=C(COc1ccc(F)cc1Br)N1CCc2ccccc21,?,0,0[0.365 µM],0,-
Cc1csc(NC(=O)c2ccc3ccccc3n2)n1,?,0,2.5µM,0,7.1µM
CCCN1C(=O)C(O)(CC(=O)c2cccc(OC)c2)c2ccccc21 (stereo unspecified),0,0,0,0,14µM
COC(=O)NC(CC(C)=O)c1cccc(C(F)(F)F)c1 (stereo unspecified),-,-,0[10 µM],-,0[10 µM]
CCN1C(=O)/C(=C2/Sc3ccccc3N2CC)S/C1=N\c1ncn[nH]1,0,0,11µM,0,5µM
CNC(=O)N/N=C(\N)c1ccccn1,0,-,0,0,0
COc1cc(/C=N/N(C)C2=NS(=O)(=O)c3ccccc32)cc(OC)c1OC,0,-92,0,-83,0
O=c1c(-c2cccs2)nc2cncnc2n1Cc1ccccc1,-,-,0,-,0
COc1ccccc1N1CCN(C(=S)Nc2cccc(C)c2)CC1,0,0,5µM,0,20µM
CCc1ccc(Oc2coc3cc(OCC(=O)Nc4cc(C)ccc4C)ccc3c2=O)cc1,0,0,25.1µM,0,7.94µM
COc1cc(CNn2cn[nH]c2=S)cc(Cl)c1OCc1ccccc1,0,0,3.55µM,0,?
C/C(N=Nc1nc2ccccc2s1)=N\Nc1ccccc1O,0,0,8.91µM,0,0
COc1ccc(Cc2nnc(N/N=C/c3ccc(Br)cc3)[nH]c2=O)cc1OC,0,0,0,0,0
Cc1cc(O)c(Sc2ncn[nH]2)cc1NS(=O)(=O)c1ccc(Cl)cc1,0,0,-,0,-
COc1ccc(NS(=O)(=O)c2ccc(NC(=O)c3ccc(CN4CCOCC4)cc3)cc2)cc1,0,0,14µM,0,0
Cc1c(C(=O)Nc2ccc(N3CCOCC3)cc2)cccc1[N+](=O)[O-],0,0,0,0,0
CCOc1ccc(C2/C(=C(\O)c3cccc(OC)c3)C(=O)C(=O)N2c2ccccn2)cc1OC (stereo unspecified),0,0,0,0,0
CN1c2ccccc2-c2nc3ccccc3n2C1c1ccncc1 (stereo unspecified),0,0,0,0,0
O=C1c2cccc3cccc(c23)C(=O)N1CCN1CCN(C(=S)Nc2ccc(Cl)cc2)CC1,0,0,2.8µM,0,0
CSc1nc(-c2ccccc2)nc(SC)c1C(C)=O,0,0,0,0,0
Cc1ccc2nc3c(cc2c1)CN(Cc1ccco1)C(=NCC1CCCO1)S3 (stereo unspecified),0,0,?,0,0[0.365 µM]
Cc1cc(Cl)ccc1NC(=S)NCCC(c1ccccc1)c1ccccc1,0,0,7.08µM,0,6.31µM
SMILES,p53 reactivation,CtBP-E1A blk,RORgamma inh,Six1-Eya2 inh,VP16 counter
Cc1nn(CC#N)c(=O)n1-c1ccccc1F,0,0,10µM,0,0
CC(=O)NC(=C(Cl)Cl)S(=O)(=O)c1ccccc1,0,0,13µM,0,?
S=C(Nc1ccc(Cl)cc1)N(CCCN1CCOCC1)Cc1cccs1,0,0,13µM,0,0
Cn1c(SCC(=O)c2ccc(F)cc2)nc2cccnc21,0,0,0,0,0
CC(=O)NC1[C@H](O)C[C@@](O)(C(=O)O)O[C@H]1[C@H](O)[C@H](O)CO (stereo partly specified),-,-,0,-,0
CCOC(=O)N1CCN(C(=O)CSCC(=O)Nc2nc(-c3ccc(-c4ccccc4)cc3)cs2)CC1,0,0,?,0,6.3µM
Cc1ccc(/C(N)=N/OC(=O)c2ccc(C)cc2Cl)cc1,-,0,4.5µM,0,10µM

# High-throughput results deposited in PubChem BioAssay by National Center for Advancing Translational Sciences (NCATS).
